Results reported in PubChem BioAssay (EPA / NIEHS).
Activity calls are given as the source filed them. Rule for the calls: active = hit-call score of the fitted dose curve at least 0.9, where 1 is the maximum; inactive = score below 0.9.

What follows are compounds tested on HGF (gene 3082) (assay: LTEA_HepaRG_HGF: Life Technologies and Expression Analysis (LTEA) Assay for Hepatocyte Growth Facto (HGF) using HepaRG (AID 2283505)). Settings: mRNA level, 48 h; actives raise or lower the signal.
Description: LTEA_HepaRG is a cell based, multiplexed-readout assay that uses HepaRG, a human liver cell line, with measurements taken at 48 hours after chemical dosing on a 96-well plate.LTEA_HepaRG_HGF is one of 102 assay component(s) measured in the LTEA HepaRG cell culture assay. It is a marker of Cell proliferation, survival, death.Data from the assay component LTEA_HepaRG_HGF was analyzed into 1 endpoint. This assay endpoint, LTEA_HepaRG_HGF, was analyzed with bidirectional fitting relative to DMSO as the negative control and baseline of activity. Using a type of inducible reporter, measures of mRNA induction for gain or loss-of-signal activity can be used to understand regulation of transcription factor activity. To generalize the intended target to other relatable targets, this assay endpoint is annotated to the growth factor intended target family, where the subfamily is hepatocyte growth factor.
A total of 1060 chemcials from the ToxCast library were tested in eight-point concentration-response experiments. Cell culture and cytotoxicity assays were conducted at Thermo Fisher Scientific's Custom Services facility (Madison, WI). A single lot of human HepaRG cells (Thermo Fisher Scientific, Frederick, MD) was used for the cell culture experiments. 96-well format collagen type I coated plates of human HepaRG cells were prepared using established methods. Briefly, cryopreserved HepaRG cells were thawed, plated at a density of approximately 100,000 cells/well in HepaRG Thaw, Plate, and General Purpose media (HPRG770, Thermo Fisher Scientific), and incubated for 48 hours. 0.5% DMSO was selected as vehicle control to balance the requisite need of DMSO in HepaRG cultures to maintain differentiation (for example, baseline metabolism, proportions of hepatocytes vs. cholangiocytes), while enabling further hepatic receptor pathway activation (for example, PXR and CAR) in response to chemical exposure. 48 hours after plating, the culture medium was replaced with HepaRG Serum-Free Incudtion Media. Cells were exposed to each test chemical in duplicate and maintained in CO2 incubators for another 48 hours. Chemical plates were thawed to room temperature and 200x concentrations of treatment groups were prepared. 8-point conentration-reponse curves were made with the highest exposure at 100 uM, followed by half-log dilutions, all in 0.5% DMSO. Each test plate contained variouse controls, induction positive controls (1mM phenobarbital), cytotoxicity positive controls ([…] aflatoxin B1), vehicle controls (0.5% DMSO), and total lysis controls (0.5% DMSO). Cell morphology images were taken using an Essen IncuCyte FLR automated microscope, with six 96-well plates imaged in about 24 minutes. Images were captured and exported and JPEG files. Spent culture media was transfered to black-well plates for the LDH assay, and remaining media was sorted at -80 C for later use. Cells were treated with RLT buffer and frozen until shipped for gene expression analysis. Total RNA was isolated from the cell suspension in 75 uL of Buffer RLT (Qiagen, Germantown, MD 20874) by Quintiles/Expression Analysis (Durham, NC) using a custom isolation procedure. Total RNA from each plate well was transferred to a preamplification plate. Fluidigm's 96.96 Dynamic ArrayTM (Fluidigm, Amsterdam, the Netherlands) technology was used for gene expression analyses by quantitative reverse transcription polymerase chain reaction (qRT-PCR, performed by Quintiles/Expression Analysis, Durham, NC)89. Standard TaqManTM Assays (Applied Biosystems/ThermoFisher Scientific, Foster City, CA) were used to assess the expression of 93 genes selected based on their selectivity and sensitivity to important hepatic receptors known to be modulated by environmental chemicals; importance in human hepatocyte functionality; and hepatotoxicity. […]
CC(C)(C)c1ccc(CSc2cnn(C(C)(C)C)c(=O)c2Cl)cc1 was tested, and the outcome was “inactive”.
In the case of Fc1ccc(Oc2ccnc3cc(Cl)cc(Cl)c23)cc1, the outcome is reported as “inactive”.
N#Cc1nn(-c2c(Cl)cc(C(F)(F)F)cc2Cl)c(N)c1S(=O)C(F)(F)F (stereo not given) was tested, and the AC50 was 90.3 µM (active).
In the case of CCCCNC(=O)n1c(NC(=O)OC)nc2ccccc21, the outcome is reported as “inactive”.
In the case of CCOC(=O)CC(SP(=S)(OC)OC)C(=O)OCC (stereo not given), the outcome is reported as “inactive”.
For CC(Oc1ccc(Cl)cc1Cl)C(=O)O (stereo not given), the outcome was “inactive”.
With CC1COC(Cn2cncn2)(c2ccc(Oc3ccc(Cl)cc3)cc2Cl)O1 (stereo not given) the outcome was “inactive”.
For COP(N)(=O)SC (stereo not given), the outcome was “inactive”.
With COP(=S)(OC)Oc1nc(Cl)c(Cl)cc1Cl the outcome was “inactive”.
CON(C)C(=O)Nc1ccc(Cl)c(Cl)c1 was tested, and the outcome was “inactive”.
C=CCC1=C(C)[C@@H](OC(=O)[C@@H]2[C@@H](C=C(C)C)C2(C)C)CC1=O was tested, and the outcome was “inactive”.
O=C(O)c1nc(Cl)ccc1Cl was tested, and the outcome was “inactive”.
For C=CC1(C)OC(=O)N(c2cc(Cl)cc(Cl)c2)C1=O (stereo not given), the outcome was “inactive”.
CNC(=S)S was tested, and the outcome was “inactive”.
With COC(=O)N(OC)c1ccccc1COc1ccn(-c2ccc(Cl)cc2)n1 the outcome was “inactive”.
CCCC1COC(Cn2cncn2)(c2ccc(Cl)cc2Cl)O1 (stereo not given) was tested, and the AC50 was 50 µM (active).
In the case of C#CCOS(=O)OC1CCCCC1Oc1ccc(C(C)(C)C)cc1 (stereo not given), the AC50 is reported as 20.1 µM (active).
For CCNc1nc(Cl)nc(NC(C)C)n1, the outcome was “inactive”.
For C=CCC1=C(C)C(OC(=O)C2C(C=C(C)C)C2(C)C)CC1=O (stereo not given), the outcome was “inactive”.
In the case of COc1nc(NC(C)C)nc(NC(C)C)n1, the outcome is reported as “inactive”.
With OC(c1ccc(Cl)cc1)(c1cncnc1)c1ccccc1Cl (stereo not given) the AC50 was 62 µM (active).
In the case of CCON=C(CC)C1=C(O)CC(c2c(C)cc(C)cc2C)CC1=O (stereo not given), the outcome is reported as “inactive”.
For Oc1ccccc1-c1ccccc1, the outcome was “inactive”.
With CC1=C(C(=O)Nc2ccccc2)SCCO1 the outcome was “inactive”.
With O=C(O)COc1nc(Cl)c(Cl)cc1Cl the outcome was “inactive”.
For CC(C)Oc1cc(-n2nc(C(C)(C)C)oc2=O)c(Cl)cc1Cl, the outcome was “inactive”.
With N#Cc1cc(Br)c(O)c(Br)c1 the AC50 was 23.9 µM (active).
For Cc1c(F)c(F)c(COC(=O)C2C(/C=C(\Cl)C(F)(F)F)C2(C)C)c(F)c1F (stereo not given), the outcome was “inactive”.
With CC(C)C1(C)N=C(c2nc3ccccc3cc2C(=O)O)NC1=O (stereo not given) the outcome was “inactive”.
In the case of CCOC(=O)C(Cl)Cc1cc(-n2nc(C)n(C(F)F)c2=O)c(F)cc1Cl (stereo not given), the outcome is reported as “inactive”.
With COc1ccc(C(c2ccc(OC)cc2)C(Cl)(Cl)Cl)cc1 the outcome was “inactive”.
In the case of CCOP(=S)(OCC)SCn1c(=O)oc2cc(Cl)ccc21, the outcome is reported as “inactive”.
With CN(C)C(=S)SSC(=S)N(C)C the outcome was “inactive”.
CCCN(CCC)c1c([N+](=O)[O-])cc(S(N)(=O)=O)cc1[N+](=O)[O-] was tested, and the outcome was “inactive”.
In the case of Cc1ccc(-c2c(Cl)nc(C#N)n2S(=O)(=O)N(C)C)cc1, the AC50 is reported as 86 µM (active).
With CCNc1nc(Cl)nc(NCC)n1 the outcome was “inactive”.
In the case of O=C(Nc1ccccc1)Nc1ccnc(Cl)c1, the AC50 is reported as 78 µM (active).
For COc1cnc(OC)n2nc(NS(=O)(=O)c3c(OCC(F)F)cccc3C(F)(F)F)nc12, the outcome was “inactive”.
For CCCCC(CC)COC(=O)c1ccccc1C(=O)OCC(CC)CCCC (stereo not given), the outcome was “inactive”.
For COC(=O)C(C)Oc1ccc(Oc2ccc(Cl)cc2Cl)cc1 (stereo not given), the outcome was “inactive”.
